Screening data from PubChem.
Most compounds without a hit are left out; they make up all but 4.8% or so of the library.
DAX1 inh-1 – inhibits human nuclear receptor DAX1 | P51843 | HEK293 Gal4-DAX1 luciferase reporter, luminescence | inhibition, % at 6.75 µM | hit rate 0.99% among 340,000;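 active = inhibition above the mean over all tested compounds plus 3 SD, cut at about 4.2% in these data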;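 also: 0% = DAX1-transfected cells with DMSO and 100% = empty-vector control cells with DMSO; inhibition shows as a rise in luminescence from relieved DAX1 repression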
Target sequence (P51843 207-470 limits assumed): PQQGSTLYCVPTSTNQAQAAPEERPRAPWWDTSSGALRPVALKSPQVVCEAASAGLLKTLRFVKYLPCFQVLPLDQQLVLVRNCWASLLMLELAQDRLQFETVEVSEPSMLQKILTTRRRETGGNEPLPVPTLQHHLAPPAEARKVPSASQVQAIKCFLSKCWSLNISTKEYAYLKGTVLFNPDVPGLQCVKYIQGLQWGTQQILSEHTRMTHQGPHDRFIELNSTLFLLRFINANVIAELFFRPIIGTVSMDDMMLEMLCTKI
ssDAF12 agonist – activators of S. stercoralis DAF-12 nuclear receptor; HEK293 ssDAF-12/GRIP1 lit1-tk-luc reporter, luminescence; % of 3 µM dafachronic acid response; activation, % at 6.8 µM; hit rate 1% among 370,000;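 active = activation above the mean over all tested compounds plus 3 SD, cut at about 0.9% in these data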;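 also: 0% = DMSO-only wells and 100% = 3 µM delta7-dafachronic acid wells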
hcDAF12 agonist – H. contortus DAF-12 activation, primary screen; HEK293 hcDAF-12 lit1-tk-luc reporter, luminescence; 0% DMSO, 100% Δ7-dafachronic acid; activation, % at 6.8 µM; hit rate 1.4% among 370,000; AID 652067;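 active = activation above the mean of all tested compounds plus 3 SD, cut at about 5.5% in these data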;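 also: 100% = response to 3 µM Δ7-dafachronic acid high control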
SMARCA2 act – activators of SMARCA2 function | MG213 cells, MMTV-luciferase reporter, dexamethasone, overnight | activation, % at 9.1 µM | hit rate 1% among 370,000 | AID 652017; in the data active = activation above about 7.8%;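 also: 0% = vehicle wells and 100% = reference activator wells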
hgDAF12 agonist – activates the H. glycines DAF-12 receptor ligand-binding domain. HEK293 GAL4-hgDAF12 UAS-luciferase reporter, agonist luminescence; normalized to butyrate control. activation, % at 6.8 µM. hit rate 1.8% among 370,000;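 active = activation above a cutoff set at the mean of all screened compounds plus 3 SD, cut at about 10% in these data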;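 also: 0% = DMSO wells and 100% = sodium butyrate wells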
DAX1 inh-2 – DAX1 (NR0B1) inhibition, primary screen | hit rate 1.1% among 370,000 | inhibition, % at 6.8 µM | HEK293T StAR-luciferase reporter, SF-1/DAX-1 repression relief;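 active = inhibition above the mean over all tested compounds plus 3 SD, cut at about 3.6% in these data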;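 also: 0% = DAX-1 cells with DMSO and 100% = cells lacking DAX-1 with DMSO; higher inhibition means more luminescence from relief of DAX-1 repression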
* marks the source's active call; other numbers are inactive results; nt = not tested or not shown.

SMILES	DAX1 inh-1	ssDAF12 agonist	hcDAF12 agonist	SMARCA2 act	hgDAF12 agonist	DAX1 inh-2
COc1ccc(S(=O)(=O)N(C)C[C@H]2Oc3ccc(NC(=O)c4ccncc4)cc3C(=O)N([C@H](C)CO)C[C@@H]2C)cc1	-0.6	2.6*	-1.2	2.5	-0.7	0.9
COc1ccc(NC(=O)C/C(C)=N/NC(=O)c2cccs2)c([N+](=O)[O-])c1	3.5	-0.4	5.0	6.7	10.7*	2.0
CC(=O)c1c(C)nc(Nc2nc(C)c3cc(C)ccc3n2)nc1C	-0.9	-2.3	0.1	-0.3	-1.6	-0.1
COc1ccc2c(c1)O/C(=C\c1sccc1C)C2=O	0.0	-1.0	2.1	2.5	11.3*	0.1
CSc1snc(SCC(N)=O)c1C#N	-0.1	-1.5	-1.2	-1.2	11.8*	0.0
O=C(Nc1cccc(F)c1)Nc1nnc([C@@H]2C[C@H](O)[C@@H](CO)O2)s1	nt	-0.7	3.7	1.2	4.7	2.6
CC(C)(C)N=Cc1cc(-c2ccccc2)sc1O	1.9	-0.1	1.4	1.8	12.1*	1.6
O=C(CCCOc1ccc(Cl)cc1Cl)N1CCCc2ccccc21	-1.0	-1.1	0.1	0.2	-2.4	-0.4
O=CNc1ccc2c(c1)Cc1cc([N+](=O)[O-])ccc1-2	-2.8	-1.0	0.2	4.4	7.6	-4.1
COc1ccc(C(=O)NCCCc2ccccc2)cc1	nt	-0.2	2.2	5.6	10.6*	2.2
C#CCN(Cc1ccco1)C(=O)c1nnc2c3cc(OC)ccc3n(S(=O)(=O)c3ccc(OC)cc3)c2n1	nt	-0.3	0.4	-2.2	3.4	0.6
O=C(OCCc1ccccc1)c1cc(O)c(O)c(O)c1	0.6	0.0	6.2*	3.5	-1.7	2.1
CNC(=O)CC1C(=O)N(Cc2ccccc2)C(=S)N1NC(=O)c1cccc(F)c1 (stereo not given)	-1.2	1.2*	-2.7	-1.2	2.5	0.2
COc1ccc(-c2cc(-c3ccc(OC)cc3)nc(-c3ccc4c(c3)NC(=O)CO4)c2)cc1	1.8	-0.4	0.9	-3.5	2.3	-0.1
Cc1onc(-c2ccccc2Cl)c1-c1nc(-c2ccncc2)no1	-0.9	-1.5	-0.4	0.3	-2.5	-1.5
Cc1cccc(NC(=O)CSc2nnnn2-c2cccnc2)c1	1.5	-0.6	0.2	4.6	-2.6	0.0
O=C(CC1Sc2ccccc2NC1=O)Nc1cccnc1 (stereo not given)	1.7	-0.6	0.5	-1.0	-3.9	1.2
COc1ccc(NC(=O)NC(C)c2ccccc2)cc1 (stereo not given)	1.1	-0.8	-1.0	-0.1	0.0	-0.6
C/C(N)=C(/C#N)C(=O)CSc1nnc(Nc2ccccc2C)s1	1.1	-0.7	-0.1	3.8	2.1	0.3
O=C(C(=O)N1CCN(S(=O)(=O)c2ccccc2)CC1)c1cccc(C(F)(F)F)c1	nt	-1.5	-2.2	1.5	1.4	0.1
O=c1cc(CN2CCN(c3ccccn3)CC2)nc2sccn12	0.7	-1.2	5.7*	0.7	-1.2	-0.4
Nc1nnc(SCC(=O)c2cccc([N+](=O)[O-])c2)s1	-0.9	-2.0	-1.5	-1.3	-0.7	-0.3
O=C(CN1C(=O)C2CC=CCC2C1=O)Nc1nc2ccccc2[nH]1 (stereo not given)	5.4*	-0.3	1.5	-0.6	1.9	0.4
CCOC(=O)c1sc(NCc2ccco2)c(-c2nc3ccccc3s2)c1N	1.0	0.2	6.2*	5.1	4.0	0.4
C[C@H]1[C@@H](OC(=O)NCCc2ccccc2)CC[C@@]23CCCN2C(=O)CCC[C@@H]13	nt	-1.0	-1.1	nt	-1.0	nt
SMILES	DAX1 inh-1	ssDAF12 agonist	hcDAF12 agonist	SMARCA2 act	hgDAF12 agonist	DAX1 inh-2
COc1ccc2nc(SCc3ccccc3C)nc(C)c2c1	-0.9	-0.2	-2.0	4.2	1.6	0.2
Cc1nn(-c2ccccc2)c2sc(C(=O)N3CCOCC3)cc12	2.1	1.3*	6.5*	5.2	9.3	1.8
Cc1cc(-c2onc3ccc(Cl)cc23)ccc1O	-0.2	0.1	6.2*	1.2	6.9	-0.2
CN(C)c1ccc(/C=N\NC(=O)c2cccc(S(=O)(=O)N(C)C)c2)cc1	nt	-1.6	-0.4	-3.7	3.9	-0.8
CC(C)(C)CSc1nnc(-c2cccnc2)n1Cc1ccccc1	nt	-1.4	-2.6	-1.9	0.2	0.0
CCOC(=O)/C(C#N)=C/Nc1ccccc1OC(F)(F)F	nt	1.5*	-1.0	-1.0	1.8	-0.6
O=C(COC(=O)c1cccnc1)Nc1cccc2ccccc12	4.5*	0.0	-0.1	-2.2	-0.1	0.0
COC(=O)C[C@@H]1CC[C@H]2[C@@H](COc3ccc(NC(=O)Nc4ccccc4C)cc3C(=O)N2C)O1	nt	-1.2	0.0	-0.8	-1.1	0.3
O=C(O)c1ccccc1-c1ccccc1C(=O)Nc1ccc2c(c1)CCC2	0.2	-1.4	-0.6	1.4	0.9	0.0
Cc1cc2c(cc1C)NC(=O)CC(c1ccccc1)=N2	2.8	0.3	0.4	6.5	12.2*	3.2
CCOC(=O)CNC(=O)CSc1nnc(NC(=O)c2ccc(C)cc2)s1	-0.6	0.4	6.4*	3.4	12.7*	2.2
CSc1nnc(N2C(=O)C(O)=C(C(=O)c3ccco3)C2c2ccc(F)cc2)s1 (stereo not given)	1.3	-0.9	4.0	0.1	8.4	4.2*
O=c1[nH]c2ccc(NS(=O)(=O)c3ccc(Cl)cc3)cc2[nH]1	5.0*	-1.9	2.4	-0.8	1.2	-0.3
O=C1C=C(O)c2c(O)cc(O)c(O)c2C1=O	5.2*	-1.9	0.3	-0.5	-2.5	0.1
c1ccc(Sc2ccncc2)cc1	5.7*	-0.7	1.4	7.0	-0.5	-0.4
Cn1c(Cn2c(=O)sc3ccccc32)nnc1SCC(=O)NC1CCCC1	5.2*	-0.1	0.9	-0.5	1.9	0.5
Cc1noc(C)c1C(=O)NNc1ccc(C(C)C)cc1	1.5	-1.2	-0.2	-4.3	1.2	-0.3
CS(=O)(=O)c1ccc(Cl)c(NC(=O)CN2CCCC2c2ccc3c(c2)OCCCO3)c1 (stereo not given)	0.4	-1.0	-1.2	-2.6	10.9*	-2.5
O=C(COC(=O)COc1ccc2ccccc2c1)NCC(F)(F)F	0.5	-1.3	5.6*	-2.9	-0.3	0.0
COc1ccccc1CNCC(=O)Nc1ccc(N2CCOCC2)cc1	0.8	-1.1	-1.1	-3.5	2.2	-0.5
O=[N+]([O-])c1ccc2nc(-c3ccncc3)[nH]c2c1	2.8	-1.1	2.0	-1.3	4.2	0.3
COc1ccccc1N1CCN(/N=C/c2ccc(C(=O)O)cc2)CC1	0.7	-0.4	2.6	1.1	10.8*	0.8
CCn1c(CC(=O)Nc2ccc(F)cc2)nnc1SCC(=O)NC1CCCC1	4.8*	-1.3	0.6	-0.2	-1.6	0.0
Cc1cc(/C=N/NC(=O)c2cccc(N(C)C)c2)c(C)n1-c1cc(C(=O)O)cc(C(=O)O)c1	-0.2	nt	nt	nt	nt	nt
